Read-out in assay [1]: Interleukin-8 (IL8), CXCL8 (gene 3576)
Kind of assay: BSK_3C_IL8: BioMAP Diversity Plus: 3C Assay for Interleukin-8 (IL8) Biomarker Activity (AID 2283020). The following applies: primary human endothelial cells (HUVEC); actives raise or lower the signal. The gist of the method:
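Using DMSO-treated wells as the baseline, bidirectional curve fitting was applied to ELISA-measured IL-8 from human umbilical vein endothelial cultures sampled 24 h after compound addition.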

Read-out in assay [2]: Monokine induced gamma interferon (MIG), CXCL9 (gene 4283)
The assay can be described thus: BSK_3C_MIG: BioMAP Diversity Plus: 3C Assay for Monokine induced gamma interferon (MIG) Biomarker Activity (AID 2283021). The following applies: primary human endothelial cells (HUVEC); actives raise or lower the signal. The gist of the method:
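ELISA-measured MIG in dosed HUVEC 3C cultures at 24 h, analysed by bidirectional fitting with DMSO defining baseline activity.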

For assay [3], the target named is human Vitamin D Receptor (VDR), VDR (gene 7421) (UniProt P11473). The assay can be described thus: ATG_VDR_TRANS: Attagene TRANS-FACTORIAL HepG2 Assay for human Vitamin D Receptor (VDR) (AID 2283022; active means hit-call score of the fitted dose curve at least 0.9, where 1 is the maximum). In short, it runs like this:
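HepG2 cells were transiently transfected with GAL4-UAS reporter units and a chimeric VDR-Gal4 construct, then dosed for 24 hours. Reporter mRNA was quantified by RT-PCR, fluorescent labeling, HpaI digestion and capillary electrophoresis; gain of signal analysed vs DMSO.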

Assay [4] can be described thus: BSK_3C_SRB: Viability Assessment in the BioMAP Diversity Plus: 3C Assay (AID 2283023).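 Further: fitted both ways against DMSO so a hit may be signal rise or drop.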 As to conditions: primary human endothelial cells (HUVEC). The gist of the method: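 Human umbilical vein endothelial cells in the 3C system, treated 24 h. Total protein measured by 0.1% sulforhodamine B staining after 10% TCA fixation, read at 560 nm; bidirectional fit versus DMSO.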

Read-out in assay [5]: Matrix Metallopeptidase 1 (MMP1), MMP1 (gene 4312)
The assay can be described thus: BSK_BE3C_MMP1: BioMAP Diversity Plus: BE3C Assay for Matrix Metallopeptidase 1 (MMP1) Biomarker Activity (AID 2283024). As to conditions: primary human bronchial epithelial cells; actives raise or lower the signal. In short, it runs like this: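 In this multiplexed primary-cell system, human bronchial epithelium received chemicals for 24 h before an ELISA for MMP1. Values reflect bidirectional fits normalised to the DMSO baseline.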

The nature of assay [6]: BSK_3C_Vis: BioMAP Diversity Plus: 3C Assay for Morphology Visualization (AID 2283025).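 Further: fitted both ways so gain or loss versus DMSO counts.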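 On AC50: light microscopy image of cell morphology used as background control.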 The following applies: primary human endothelial cells (HUVEC). The gist of the method:
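Light-microscopy morphology readout, 24 h exposure, human primary umbilical vein endothelium; analysed relative to DMSO with bidirectional fitting.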

Read-out in assay [7]: Pselectin, SELP (gene 6403)
The assay can be described thus: BSK_4H_Pselectin: BioMAP Diversity Plus: 4H Assay for Pselectin Biomarker Activity (AID 2283026). As to conditions: primary human endothelial cells (HUVEC); actives raise or lower the signal. In short, it runs like this:
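Bidirectional fits against DMSO gave the endpoint. Cells: primary human umbilical vein endothelium, chemical-treated for 24 h before ELISA detection of P-selectin.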

Assay [8] is described as follows: BSK_4H_SRB: Viability Assessment in the BioMAP Diversity Plus: 4H Assay (AID 2283027).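 Further: cells exposed to compound for 24 h before staining.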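 On AC50: curves fitted both ways versus DMSO so AC50 may be loss or gain.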 As to conditions: primary human endothelial cells (HUVEC). In short, it runs like this:
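Cytotoxicity readout: sulforhodamine B (0.1%) staining of total protein after 10% TCA fixation, measured at 560 nm in human umbilical vein endothelium at 24 h. DMSO set the baseline; fitting was bidirectional.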

Assay [9] can be described thus: BSK_BE3C_SRB: Viability Assessment in the BioMAP Diversity Plus: BE3C Assay (AID 2283028).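 On AC50: fitted both ways so AC50 may mark signal gain or loss versus DMSO.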 The following applies: primary human bronchial epithelial cells. In short, it runs like this: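 Human bronchial epithelial primary cells in confluent culture, 24 h after chemical dosing; total protein by 0.1% SRB staining after 10% TCA fixation, read at 560 nm. Bidirectional fitting versus DMSO baseline.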

Read-out in assay [10]: Thrombomodulin, THBD (gene 7056)
The assay can be described thus: BSK_3C_Thrombomodulin: BioMAP Diversity Plus: 3C Assay for Thrombomodulin Biomarker Activity (AID 2283029). As to conditions: primary human endothelial cells (HUVEC); actives raise or lower the signal. The gist of the method:
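In a multiplexed primary-cell system, human umbilical vein endothelium received chemical and was assayed 24 h later for thrombomodulin by ELISA. Parallel cultures were SRB-stained (0.1% SRB after 10% TCA fixation, read at 560 nm) to flag cytotoxicity.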

The values that follow come from PubChem BioAssay (EPA / NIEHS).

SMILES strings stand for the structures. Results filed as inconclusive are left out. The source holds several records for some structures; these can differ, active in one and inactive in another. Active and inactive are the calls of the source. How the source made its calls, unless noted: active means hit-call score of the fitted dose curve at least 0.9, where 1 is the maximum; inactive means score below 0.9.

human Vitamin D Receptor (VDR), VDR (gene 7421), sequence (P11473 whole entry, looked up, the tested form may be a part): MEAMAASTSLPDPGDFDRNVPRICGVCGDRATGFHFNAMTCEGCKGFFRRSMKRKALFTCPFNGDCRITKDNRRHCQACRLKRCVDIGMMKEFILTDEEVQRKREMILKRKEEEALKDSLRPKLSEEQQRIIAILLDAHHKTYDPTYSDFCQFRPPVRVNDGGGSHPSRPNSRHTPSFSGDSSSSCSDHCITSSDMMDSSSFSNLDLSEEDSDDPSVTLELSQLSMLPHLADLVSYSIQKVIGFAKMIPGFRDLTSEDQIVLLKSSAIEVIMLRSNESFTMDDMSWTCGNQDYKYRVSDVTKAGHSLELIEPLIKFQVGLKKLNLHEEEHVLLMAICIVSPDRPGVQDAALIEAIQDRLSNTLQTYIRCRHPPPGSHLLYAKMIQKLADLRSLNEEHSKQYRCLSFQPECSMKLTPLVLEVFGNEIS

In general, AC50 refers to the concentration giving half of the maximal activity seen. For the compound `Cc1cc(C2CC2)nc(Nc2ccccc2)n1`, the result in assay [1], in assay [2], in [3], in [5], in assay [7] and in [8] was inactive. Also, in [9], the result was inactive. For the same compound, the AC50 is 24.8 µM (active) in assay [4], 37.5 µM (active) in assay [6] and 33.7 µM (active) in assay [10].

Regarding `CCCSP(=O)(OCC)SCCC`, the outcome in assay [1], in assay [2], in assay [3], in assay [4], in [5] and in assay [6] was inactive. Besides, the outcome in assay [7], in assay [8] and in [10] was inactive.

Regarding `CN(C)[C@@H]1C(=O)C(C(N)=O)=C(O)[C@@]2(O)C(=O)C3=C(O)c4c(O)cccc4[C@@](C)(O)[C@H]3[C@H](O)[C@@H]12`, the result in assay [1], in assay [2], in assay [4], in [5], in [6] and in [7] was inactive. Further, in assay [10], the result was inactive. The AC50 in assay [5] was 15.8 µM (active).

As to `COP(=O)(OC)SCn1c(=O)oc2cc(Cl)cnc21`, the AC50 was 11.3 µM (active) in assay [1], 20 µM (active) in assay [4], 39 µM (active) in assay [6] and 17.5 µM (active) in [7]. The result in [2], in assay [3], in assay [5], in assay [8] and in assay [10] was inactive.

In the case of `CCc1cccc(C)c1N(C(=O)CCl)C(C)COC` (centres undefined), the result in assay [1], in [2], in [3], in [4], in assay [5] and in assay [10] was inactive. For the same compound, the AC50 in [6] is 39 µM (active); in [7], 13.6 µM (active).

In the case of `CNC(=O)Oc1cccc2c1OC(C)(C)O2`, the result in [1], in assay [2], in assay [3], in [5], in [6] and in assay [9] was inactive. In [10], the outcome was inactive. In addition, the AC50 in assay [4] is 20 µM (active); in assay [7], 16.7 µM (active).

As for `Nc1c(Cl)cc([N+](=O)[O-])cc1Cl`, the outcome in assay [1], in assay [2], in [3], in assay [4], in [5] and in assay [6] was inactive. Further, the result in assay [7], in assay [8], in assay [9] and in [10] was inactive.

Take `COc1cc(OC)nc(Sc2cccc(Cl)c2C(=O)O)n1`: the result in [1], in assay [2], in assay [3], in assay [4], in [5] and in assay [6] was inactive. The outcome in [7], in assay [8], in assay [9] and in assay [10] was inactive.

For `CCCOc1nn(C(=O)NS(=O)(=O)c2ccccc2C(=O)OC)c(=O)n1C`, the result in [1], in assay [2], in assay [4], in [5], in assay [6] and in assay [7] was inactive. Moreover, the outcome in assay [8], in [9] and in [10] was inactive.

Turning to `CCCCSP(=O)(SCCCC)SCCCC`, the AC50 in [1] was 31.9 µM (active); in [4] it was 27.9 µM (active); in assay [6] it was 13.7 µM (active); in assay [10] it was 5.35 µM (active). For the same compound, the result in assay [2], in assay [3], in assay [5] and in assay [7] was inactive.

Take `CC1=NNC(=O)N(/N=C/c2cccnc2)C1`: the outcome in assay [1], in [2], in assay [3], in [4], in assay [5] and in [6] was inactive. Further, the outcome in [7], in assay [8] and in assay [10] was inactive.

Take `CCCSP(=O)(OCC)Oc1ccc(Br)cc1Cl` (centres undefined): the result in assay [1], in assay [2], in assay [3], in [5], in assay [6] and in assay [10] was inactive. Further, the AC50 in assay [4] is 22.6 µM (active); in [7], 32.3 µM (active); in [8], 22.8 µM (active); in assay [9], 15.4 µM (active).

`CCC(CC)Nc1c([N+](=O)[O-])cc(C)c(C)c1[N+](=O)[O-]`: the AC50 in [1] is 23.8 µM (active); in assay [4], 16.7 µM (active); in [5], 20 µM (active); in assay [6], 13.7 µM (active); in assay [7] it was 28.5 µM (active); in assay [9], 20 µM (active). Also, in [10], the AC50 was 15.5 µM (active). The result in assay [2] and in assay [3] was inactive.

For `CC(=NC#N)N(C)Cc1ccc(Cl)nc1`, the outcome in assay [1], in assay [2], in assay [3], in assay [4], in [5] and in assay [6] was inactive. Besides, the outcome in assay [7] and in assay [10] was inactive. Also, in assay [8], the AC50 was 7.17 µM (active).

As to `CSc1nc(NC(C)C)nc(NC(C)C)n1`, the result in assay [1], in assay [2], in assay [3], in [5], in assay [6] and in assay [7] was inactive. The result in assay [8] and in assay [10] was inactive. Further, in assay [4], the AC50 is 14 µM (active).

For `CC(COc1ccc(Oc2ccccc2)cc1)Oc1ccccn1` (centres undefined), the result in assay [1], in assay [2], in assay [3], in assay [5], in assay [6] and in assay [7] was inactive. For the same compound, the outcome in assay [10] was inactive. Moreover, the AC50 in assay [4] is 20 µM (active).

As to `CCC(=O)Nc1ccc(Cl)c(Cl)c1`, the result in [1], in assay [2], in assay [4], in assay [5], in [7] and in assay [8] was inactive. Further, the result in [9] and in assay [10] was inactive. The AC50 in assay [6] is 9.8 µM (active).

Take `CCOP(=S)(OCC)Oc1ccc([N+](=O)[O-])cc1`: the result in assay [1], in assay [2], in assay [4], in assay [5], in [7] and in assay [10] was inactive. The figures for the AC50 in assay [6] and in assay [9] were 39 µM (active) and 21.5 µM (active), respectively.

`C=C(C)[C@H]1Cc2c(ccc3c2O[C@@H]2COc4cc(OC)c(OC)cc4[C@@H]2C3=O)O1`: the AC50 in assay [1] is 20 µM (active); in assay [4], 12.9 µM (active); in [6] it was 0.468 µM (active); in assay [7], 10.3 µM (active); in [8] it was 3.9 µM (active). Besides, the result in [2], in [5] and in assay [10] was inactive.
